This note sets out measurements from PubChem BioAssay (NCI).

The panel holds about 83,000 compounds, 20% with a hit somewhere; the sample as a whole holds those more often.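 Plates (96-well) were seeded with cells, treated with compound at one concentration, and incubated for 48 hours before percent growth was determined.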 The source made the active and inactive calls. How the source made its calls: active means growth percent below 10; inactive means the rest.

The test system of one test is ACHN renal. The experiment in a line: NCI-60 one-dose screen, 48 h (100 = growth as untreated, 0 = no growth, -100 = all killed). The conditions noted are these: 10 µM unless noted.
With `FC(F)(F)c1cc(-c2nnc3n2N=C(N2CCCC2)CS3)cc(C(F)(F)F)c1`, the growth is 47.1% (inactive). Same read-out and setting: the result for `Clc1ccc(C2=NN(c3ccc(Cl)cc3)C(c3cccc(Nc4ccnc5cc(Cl)ccc45)c3)C2)cc1` (stereo unspecified) reads 88.7% (inactive). On the same count and under the same terms, the result for `COc1ccc(-c2nnc3c4[nH]cnc4ncn23)c(OC)c1` reads 28.2% (inactive).

As for `Cc1ccc(S(=O)(=O)NCCN2c3nc4ccccc4cc3Sc3cc4ccccc4nc32)cc1`, the growth is 54.2% (inactive). The same measure, in the same setting: the result for `O=C(CNC(=O)c1cccc2ccccc12)Nc1ccccc1Oc1cccc(O)c1` reads 51% [5 µM] (inactive); that for `COc1ccc2c(=O)c(OC)c(-c3cc(OC)c(OC)c(OC)c3)oc2c1`, 92.2% (inactive); that for `COc1cnc2c(c1)C(=O)c1c-2n(CCCN2CCC(O)CC2)c(=O)c2cc(F)ccc12`, -58% (active). Same read-out and setting: to `O=C(/C=C/c1c(-c2ccccc2)[nH]c2ccccc12)S(=O)(=O)c1ccccc1` belongs 71.8% (inactive); to `O=C(Nc1nc2c(C(F)(F)F)cccc2s1)c1cc(Cl)ccc1O`, 5.28% (active).

With `CCN(CC)CCOCC[C@H]1CC[C@H]2[C@@H]3[C@H](C)Cc4cc(OS(N)(=O)=O)ccc4[C@H]3CC[C@]12C`, the growth was -65.9% (active).

Take `NS(=O)(=O)c1ccc(N2CC(c3nc4ccccc4[nH]3)CC2=O)cc1` (stereo unspecified): the growth was 91.9% (inactive).

In the case of `COc1cnc2c(c1)C(=O)c1c-2n(CCCN2CCCC2)c(=O)c2cc(F)ccc12`, the growth was -67.7% (active). For `COc1ccc(-n2cnc3cc(C(=O)N4CCCCC4)ccc32)cc1`, the growth is 97.9% (inactive).

In the case of `COc1cc(-c2n[nH]nc2-c2ccccn2)cc(OC)c1OC`, the growth was 94.8% (inactive). In the case of `COc1cc(C2=NN(C=O)C(c3cccc(Nc4ccnc5cc(Cl)ccc45)c3)C2)cc(OC)c1OC` (stereo unspecified), the growth was 86.2% (inactive).

As for `Cc1sc2nc(NCc3ccccc3)[nH]c(=O)c2c1C`, the growth was 84% (inactive). Still for that read-out and setting: the result for `CC(=O)N1N=C(c2ccc(Nc3nc(NCCO)nc(NCCO)n3)cc2)CC1c1ccc(Cl)cc1` (stereo unspecified) reads 96.4% (inactive).

Consider `COc1ccc(N2CCN(CC(=O)N3CCN(c4nnc(-c5ccc(Cl)cc5)c(-c5ccc(Cl)cc5)n4)CC3)CC2)cc1`, for which the growth is 52.3% (inactive). Take `Cc1cc2c(cc1C)[n+](Cc1ccc3ccccc3c1)cn2Cc1ccc2ccccc2c1`: the growth was -63.9% (active).

`COc1ccc(Oc2ccccc2NC(=O)CNC(=O)c2cccc3ccccc23)cc1`: the growth is 40.3% [5 µM] (inactive). As to `COc1cccc(N2CCN(CC(=O)N3CCN(c4nnc(-c5ccc(Cl)cc5)c(-c5ccc(Cl)cc5)n4)CC3)CC2)c1`, the growth was 57.1% (inactive). As for `COc1ccc(C(=O)/C=C/c2cccc(Nc3ccnc4cc(Cl)ccc34)c2)cc1`, the growth was 29.6% (inactive). For the compound `COc1cc(C2CC(C3C(=O)N(C)C(=O)N(C)C3=O)=NN2c2cc(Cl)cc(Cl)c2)cc(OC)c1OC` (stereo unspecified), the growth was 96.3% (inactive). For the compound `O=C1NC(=O)/C(=C\c2ccco2)S1`, the growth was 100% (inactive). Regarding `COc1ccc2nc(-c3ccc(Cl)cc3)cc(-c3nnc(SCC(=O)Nc4ccc(C(C)=O)cc4)n3-c3ccccc3)c2c1`, the growth is 108% (inactive). The same measure, in the same setting: the result for `O=C(CNC(=O)c1cccc2ccccc12)Nc1ccccc1Cc1ccccc1` reads 56.9% [5 µM] (inactive). As for `CCCCc1n(Cc2ccc3ccccc3c2)cc[n+]1Cc1ccc2ccccc2c1`, the growth is 30% (inactive).

For the compound `COc1cc(C2CC(C3C(=O)N(C)C(=O)N(C)C3=O)=NN2C=O)cc(OC)c1OC` (stereo unspecified), the growth was 105% (inactive).

Regarding `Nc1ncnc2c1CN(Cc1ccccc1)CC2`, the growth was 103% (inactive). For the compound `CCOC(=O)c1sc(NC(=O)COc2cccc(/C=C3\Cc4ccc(Cl)cc4C3=O)c2)nc1C`, the growth is 110% (inactive). Still for that read-out and setting: the result for `COC(=O)[C@H](CCCCNC(=O)OCc1ccccc1)NC(=O)[C@@H](NC(=O)Nc1cc(C(F)(F)F)cc(C(F)(F)F)c1)C(C)C` reads -99.4% [100 µM] (active); that for `COc1cc(C(=O)/C=C/c2cccc(Nc3ccnc4cc(Cl)ccc34)c2)cc(OC)c1OC`, -68.7% (active); that for `CN1C(=O)C(C2=NN(C=O)C(c3ccc(F)cc3)C2)C(=O)N(C)C1=O` (stereo unspecified), 107% (inactive). The same measure, in the same setting: to `O=CN1N=C(c2ccc(Nc3ccnc4cc(Cl)ccc34)cc2)CC1c1ccc(Cl)cc1` (stereo unspecified) belongs 27.9% (inactive).

On to `COc1cccc(-c2nc3cc(NC(=O)c4ccc(Cl)c(C#N)c4)ccc3o2)c1`, for which the growth was 36.2% (inactive).

The subject of a further test is CAKI-1 renal. Described as above. The following applies: 10 µM unless noted.
Consider `FC(F)(F)c1cc(-c2nnc3n2N=C(N2CCCC2)CS3)cc(C(F)(F)F)c1`, for which the growth is 87.7% (inactive). Consider `C=CCN(/C=C/CN(CC=C)CC=C)CC=C`, for which the growth was 69.7% (inactive). As to `COc1ccc(-c2nnc3c4[nH]cnc4ncn23)c(OC)c1`, the growth is 20.9% (inactive). With `Cc1ccc(S(=O)(=O)NCCN2c3nc4ccccc4cc3Sc3cc4ccccc4nc32)cc1`, the growth was 92.5% (inactive). As for `O=C(/C=C/c1c(-c2ccccc2)[nH]c2ccccc12)S(=O)(=O)c1ccccc1`, the growth was 200% (inactive). For the compound `NS(=O)(=O)c1ccc(N2CC(c3nc4ccccc4[nH]3)CC2=O)cc1` (stereo unspecified), the growth is 97.3% (inactive). For the compound `COc1ccc(-n2cnc3cc(C(=O)N4CCCCC4)ccc32)cc1`, the growth is 98.5% (inactive). Still for that read-out and setting: the result for `COc1cc(-c2n[nH]nc2-c2ccccn2)cc(OC)c1OC` reads 124% (inactive); that for `COc1ccc(N2CCN(CC(=O)N3CCN(c4nnc(-c5ccc(Cl)cc5)c(-c5ccc(Cl)cc5)n4)CC3)CC2)cc1`, 147% (inactive). As for `C1CCC(C(CC2CCCCN2)C2CCCCC2)CC1` (stereo unspecified), the growth was 5.48% (active). Same read-out and setting: to `COc1cccc(N2CCN(CC(=O)N3CCN(c4nnc(-c5ccc(Cl)cc5)c(-c5ccc(Cl)cc5)n4)CC3)CC2)c1` belongs 92.2% (inactive); to `Nc1ncnc2c1CN(Cc1ccccc1)CC2`, 102% (inactive); to `CCOC(=O)c1sc(NC(=O)COc2cccc(/C=C3\Cc4ccc(Cl)cc4C3=O)c2)nc1C`, 84.6% (inactive). As to `COC(=O)[C@H](CCCCNC(=O)OCc1ccccc1)NC(=O)[C@@H](NC(=O)Nc1cc(C(F)(F)F)cc(C(F)(F)F)c1)C(C)C`, the growth was -36.3% [100 µM] (active). The same measure, in the same setting: to `O=CN1N=C(c2ccc(Nc3ccnc4cc(Cl)ccc34)cc2)CC1c1ccc(Cl)cc1` (stereo unspecified) belongs 39.4% (inactive); to `COc1cccc(-c2nc3cc(NC(=O)c4ccc(Cl)c(C#N)c4)ccc3o2)c1`, 26.4% (inactive).
